Our source for the log2 fold change values is the supplement of paper PMC10849652.

About 7,900 targets were measured; listed, in parts, are those with a hit and a random draw of the rest. About 0.6% of all pairs of compound and target were hits. Values without a mark were called inactive.

Chain of UniProt Q99643 (Q99643 whole entry, looked up): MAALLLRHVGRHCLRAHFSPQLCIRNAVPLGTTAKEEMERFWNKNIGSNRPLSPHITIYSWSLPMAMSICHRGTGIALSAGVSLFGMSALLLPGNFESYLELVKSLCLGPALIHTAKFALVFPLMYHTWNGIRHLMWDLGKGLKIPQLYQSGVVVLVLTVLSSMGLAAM
Chain of UniProt Q7L4I2 (Q7L4I2 whole entry, looked up): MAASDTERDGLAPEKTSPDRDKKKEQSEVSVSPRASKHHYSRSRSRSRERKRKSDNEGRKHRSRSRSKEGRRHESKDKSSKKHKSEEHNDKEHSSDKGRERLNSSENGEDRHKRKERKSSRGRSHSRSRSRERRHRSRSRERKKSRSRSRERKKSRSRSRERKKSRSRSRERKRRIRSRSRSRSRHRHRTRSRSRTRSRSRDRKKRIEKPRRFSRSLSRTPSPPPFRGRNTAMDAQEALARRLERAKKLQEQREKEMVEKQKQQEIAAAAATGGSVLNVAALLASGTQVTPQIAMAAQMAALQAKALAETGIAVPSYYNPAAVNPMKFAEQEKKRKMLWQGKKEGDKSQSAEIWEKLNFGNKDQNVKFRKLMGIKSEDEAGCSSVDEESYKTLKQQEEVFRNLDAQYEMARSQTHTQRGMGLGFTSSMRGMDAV
Chain of UniProt O15027 (O15027 whole entry, looked up): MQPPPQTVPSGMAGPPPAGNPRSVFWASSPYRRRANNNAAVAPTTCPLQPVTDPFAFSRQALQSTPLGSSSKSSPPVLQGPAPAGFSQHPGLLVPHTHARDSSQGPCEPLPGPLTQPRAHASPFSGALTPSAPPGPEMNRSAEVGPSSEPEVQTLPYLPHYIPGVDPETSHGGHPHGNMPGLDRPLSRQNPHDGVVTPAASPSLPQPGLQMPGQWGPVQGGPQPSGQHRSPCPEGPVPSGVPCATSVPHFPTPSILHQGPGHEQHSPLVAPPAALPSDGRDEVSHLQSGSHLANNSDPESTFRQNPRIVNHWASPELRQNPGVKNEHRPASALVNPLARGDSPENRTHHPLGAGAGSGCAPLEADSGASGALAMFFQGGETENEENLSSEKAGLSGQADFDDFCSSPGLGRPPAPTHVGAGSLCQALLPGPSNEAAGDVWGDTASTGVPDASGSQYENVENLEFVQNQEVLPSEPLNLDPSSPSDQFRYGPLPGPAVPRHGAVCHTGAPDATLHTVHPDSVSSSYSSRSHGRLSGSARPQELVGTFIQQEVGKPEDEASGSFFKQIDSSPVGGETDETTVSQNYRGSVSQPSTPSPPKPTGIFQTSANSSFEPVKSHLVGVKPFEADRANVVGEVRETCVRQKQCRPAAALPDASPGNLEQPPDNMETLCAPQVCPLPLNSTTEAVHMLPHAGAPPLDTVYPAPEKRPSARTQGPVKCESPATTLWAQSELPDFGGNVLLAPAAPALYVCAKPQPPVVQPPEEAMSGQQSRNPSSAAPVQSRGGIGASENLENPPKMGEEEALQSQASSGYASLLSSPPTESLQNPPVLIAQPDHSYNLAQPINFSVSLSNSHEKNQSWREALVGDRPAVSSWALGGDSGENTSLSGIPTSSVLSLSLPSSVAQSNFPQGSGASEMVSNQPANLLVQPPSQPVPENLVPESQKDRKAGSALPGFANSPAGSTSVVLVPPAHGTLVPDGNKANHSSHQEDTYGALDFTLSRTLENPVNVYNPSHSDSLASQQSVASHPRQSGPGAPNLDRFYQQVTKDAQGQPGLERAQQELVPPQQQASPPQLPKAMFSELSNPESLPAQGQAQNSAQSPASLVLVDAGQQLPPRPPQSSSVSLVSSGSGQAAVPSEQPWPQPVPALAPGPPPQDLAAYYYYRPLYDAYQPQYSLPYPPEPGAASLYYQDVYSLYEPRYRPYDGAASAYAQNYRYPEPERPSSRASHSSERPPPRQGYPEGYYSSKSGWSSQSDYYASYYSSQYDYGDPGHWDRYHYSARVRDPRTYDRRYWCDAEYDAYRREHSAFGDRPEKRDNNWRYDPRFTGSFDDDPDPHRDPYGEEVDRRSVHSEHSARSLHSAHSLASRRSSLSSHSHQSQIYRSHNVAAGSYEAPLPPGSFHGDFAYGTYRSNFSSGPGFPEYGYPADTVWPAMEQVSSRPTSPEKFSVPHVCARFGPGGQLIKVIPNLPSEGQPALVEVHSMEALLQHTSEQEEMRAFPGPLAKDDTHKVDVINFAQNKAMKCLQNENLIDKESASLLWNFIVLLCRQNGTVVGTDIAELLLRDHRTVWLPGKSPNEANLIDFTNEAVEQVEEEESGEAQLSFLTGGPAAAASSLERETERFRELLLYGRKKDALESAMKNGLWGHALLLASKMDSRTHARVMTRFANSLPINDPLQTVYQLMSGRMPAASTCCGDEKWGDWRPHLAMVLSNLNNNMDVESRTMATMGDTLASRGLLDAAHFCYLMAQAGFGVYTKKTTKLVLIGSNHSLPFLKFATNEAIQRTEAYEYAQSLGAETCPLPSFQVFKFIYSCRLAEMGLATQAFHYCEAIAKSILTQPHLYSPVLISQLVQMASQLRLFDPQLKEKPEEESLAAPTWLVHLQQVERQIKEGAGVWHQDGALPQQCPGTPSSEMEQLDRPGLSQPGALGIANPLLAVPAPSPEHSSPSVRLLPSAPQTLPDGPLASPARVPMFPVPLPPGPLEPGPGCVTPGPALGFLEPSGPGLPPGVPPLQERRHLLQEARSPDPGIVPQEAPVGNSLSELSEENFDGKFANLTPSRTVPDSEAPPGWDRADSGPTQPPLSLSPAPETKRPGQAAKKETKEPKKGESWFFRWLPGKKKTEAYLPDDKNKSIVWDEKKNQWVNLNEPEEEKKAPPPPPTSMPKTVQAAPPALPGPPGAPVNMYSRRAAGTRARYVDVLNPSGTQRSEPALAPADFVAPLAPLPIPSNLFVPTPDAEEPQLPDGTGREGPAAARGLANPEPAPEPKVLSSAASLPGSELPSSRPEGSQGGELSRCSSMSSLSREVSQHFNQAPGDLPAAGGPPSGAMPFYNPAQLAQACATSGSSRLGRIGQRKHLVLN
Chain of UniProt Q92696 (Q92696 whole entry, looked up): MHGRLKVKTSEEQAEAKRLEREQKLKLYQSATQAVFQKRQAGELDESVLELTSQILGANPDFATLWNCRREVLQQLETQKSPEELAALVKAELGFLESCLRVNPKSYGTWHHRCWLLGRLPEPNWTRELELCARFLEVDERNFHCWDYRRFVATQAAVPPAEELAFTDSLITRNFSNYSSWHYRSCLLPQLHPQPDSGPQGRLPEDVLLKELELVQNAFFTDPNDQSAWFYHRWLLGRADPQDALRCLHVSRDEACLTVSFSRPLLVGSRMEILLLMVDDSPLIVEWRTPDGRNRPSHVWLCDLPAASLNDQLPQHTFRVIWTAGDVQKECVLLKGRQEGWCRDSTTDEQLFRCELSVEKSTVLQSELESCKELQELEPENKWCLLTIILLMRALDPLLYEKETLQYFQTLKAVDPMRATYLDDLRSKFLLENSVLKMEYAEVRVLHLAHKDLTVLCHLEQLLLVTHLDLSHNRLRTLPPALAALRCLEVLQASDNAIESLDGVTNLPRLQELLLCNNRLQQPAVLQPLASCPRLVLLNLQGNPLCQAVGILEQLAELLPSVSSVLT
Chain of UniProt O43818 (O43818 whole entry, looked up): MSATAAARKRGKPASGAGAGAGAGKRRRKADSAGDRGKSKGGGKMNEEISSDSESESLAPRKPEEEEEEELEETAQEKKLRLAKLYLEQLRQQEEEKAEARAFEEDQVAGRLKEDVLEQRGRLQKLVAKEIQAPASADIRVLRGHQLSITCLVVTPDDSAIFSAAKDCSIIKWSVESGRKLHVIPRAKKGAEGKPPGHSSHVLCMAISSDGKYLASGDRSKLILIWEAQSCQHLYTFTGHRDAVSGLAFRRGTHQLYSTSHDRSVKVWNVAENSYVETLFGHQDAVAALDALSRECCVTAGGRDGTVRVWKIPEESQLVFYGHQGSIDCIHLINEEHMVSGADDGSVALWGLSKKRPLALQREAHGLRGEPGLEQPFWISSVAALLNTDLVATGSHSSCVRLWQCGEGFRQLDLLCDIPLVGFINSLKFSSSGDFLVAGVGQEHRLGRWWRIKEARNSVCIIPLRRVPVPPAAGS
Chain of UniProt Q5RL73 (Q5RL73 whole entry, looked up): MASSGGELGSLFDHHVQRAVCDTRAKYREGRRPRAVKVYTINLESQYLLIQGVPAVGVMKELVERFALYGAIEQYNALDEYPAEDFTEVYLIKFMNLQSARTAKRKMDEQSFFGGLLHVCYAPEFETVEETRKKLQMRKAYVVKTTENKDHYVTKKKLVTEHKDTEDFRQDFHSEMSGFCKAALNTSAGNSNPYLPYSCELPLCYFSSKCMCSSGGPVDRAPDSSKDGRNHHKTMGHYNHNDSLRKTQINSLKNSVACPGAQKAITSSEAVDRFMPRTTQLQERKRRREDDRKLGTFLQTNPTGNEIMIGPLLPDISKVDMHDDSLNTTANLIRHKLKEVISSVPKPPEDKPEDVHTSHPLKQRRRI
Chain of UniProt Q5VZM2 (Q5VZM2 whole entry, looked up): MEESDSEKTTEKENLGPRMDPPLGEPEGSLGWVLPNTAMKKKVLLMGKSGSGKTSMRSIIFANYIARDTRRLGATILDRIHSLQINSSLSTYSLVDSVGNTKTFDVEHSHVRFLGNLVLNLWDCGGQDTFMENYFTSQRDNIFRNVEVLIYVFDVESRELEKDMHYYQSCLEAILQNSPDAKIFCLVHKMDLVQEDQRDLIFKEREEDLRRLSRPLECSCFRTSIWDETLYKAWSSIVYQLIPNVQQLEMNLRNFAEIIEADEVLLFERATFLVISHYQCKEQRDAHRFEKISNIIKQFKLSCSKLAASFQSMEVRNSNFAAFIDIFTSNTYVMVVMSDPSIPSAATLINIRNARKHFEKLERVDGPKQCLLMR
Chain of UniProt P51148 (P51148 whole entry, looked up): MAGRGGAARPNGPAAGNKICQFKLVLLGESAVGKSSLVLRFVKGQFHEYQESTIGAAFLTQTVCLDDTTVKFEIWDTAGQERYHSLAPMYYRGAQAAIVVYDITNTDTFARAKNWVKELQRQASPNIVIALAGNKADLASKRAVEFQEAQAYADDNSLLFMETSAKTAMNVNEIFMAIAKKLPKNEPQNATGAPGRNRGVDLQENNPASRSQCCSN

Compound in one test: CC(C)C[C@@H](C=O)NC(=O)[C@H](CC(C)C)NC(=O)[C@H](CC(C)C)NC(=O)OCc1ccccc1
The experiment in a line: log2 fold change, soluble protein after heating vs DMSO (PISA); higher = thermal stabilisation; K562 cells, 10 uM, 30 min; active = over 0.2 and 3.5 SD of the protein, either way, in both replicates (recomputed). The method, boiled down:
(§1)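 K562 cells at 2×10^6 cells/mL were treated for 30 min with 10 μM compound, and aliquots were heated for 3 min over 48°C-58°C before pooling. Extraction used PBS with 0.5% NP-40 at 4°C, and soluble protein was the supernatant after 21,000xg for 90 min, measured by TMTpro 16plex LC-MS/MS with channel sums equalised. Thermal stability values, relative to control samples and from duplicates, are log2 fold changes.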
On to RPS3 (UniProt P23396), for which the log2 fold change is 0.016.

In the case of SDHC (UniProt Q99643), the log2 fold change was -0.286.

REL (UniProt Q04864): the log2 fold change was 0.062.

For SERINC1 (UniProt Q9NRX5), the log2 fold change was 0.095.

Take RPS9 (UniProt P46781): the log2 fold change was 0.

For RPS27A (UniProt P62979), the log2 fold change was 0.114.

Consider RPS18 (UniProt P62269), for which the log2 fold change is 0.054.

As for RBM33 (UniProt Q96EV2), the log2 fold change is -0.01.

For SEC23IP (UniProt Q9Y6Y8), the log2 fold change was 0.006.

For the target RRAGB (UniProt Q5VZM2), the log2 fold change was 0.011.

As to RPS16 (UniProt P62249), the log2 fold change was 0.035.

For RPS4X (UniProt P62701), the log2 fold change is 0.074.

Turning to RABGGTA (UniProt Q92696), the log2 fold change was -0.041.

With RSL1D1 (UniProt O76021), the log2 fold change is 0.076.

Take ROR2 (UniProt Q01974): the log2 fold change is -0.001.

Turning to SEC16A isoform 5 (UniProt O15027), the log2 fold change is 0.046.

For RETSAT (UniProt Q6NUM9), the log2 fold change is -0.007.

As to RAB5C isoform 2 (UniProt P51148), the log2 fold change was -0.042.

For RSF1 (UniProt Q96T23), the log2 fold change was -0.058.

Consider SCAMP2 (UniProt H3BUB6), for which the log2 fold change is 0.192.

Consider RSRC2 (UniProt Q7L4I2), for which the log2 fold change was -0.026.

For the target RAB5IF isoform 5 (UniProt Q9BUV8), the log2 fold change is -0.143.

With RGS10 (UniProt O43665), the log2 fold change is -0.004.

On to ROCK1 (UniProt Q13464), for which the log2 fold change was 0.012.

Consider SCYL3 isoform 2 (UniProt Q8IZE3), for which the log2 fold change is -0.002.

As to SCAF11 (UniProt Q99590), the log2 fold change was 0.213.

Turning to RCC1 isoform 2 (UniProt P18754), the log2 fold change is 0.041.

On to RPS6KA2 isoform 2 (UniProt Q15349), for which the log2 fold change was 0.07.

Take RNASET2 (UniProt O00584): the log2 fold change is -0.004.

As to RBM48 isoform 2 (UniProt Q5RL73), the log2 fold change is -0.301.

As to RPS3A (UniProt P61247), the log2 fold change was 0.059.

With RRP9 (UniProt O43818), the log2 fold change is -0.002.

In the case of SASH1 (UniProt O94885), the log2 fold change was 0.152.

As to RIPK1 (UniProt Q13546), the log2 fold change was 0.14.

Compound in a further test: CC(C)N(C[C@H]1O[C@@H](n2cnc3c(N)ncnc32)[C@H](O)[C@@H]1O)[C@H]1C[C@@H](CCc2nc3cc(C(C)(C)C)ccc3[nH]2)C1 [pinometostat]
Described as above. The essentials: as §1
With RPS3 (UniProt P23396), the log2 fold change was 0.128.

Turning to SDHC (UniProt Q99643), the log2 fold change was -0.086.

Take REL (UniProt Q04864): the log2 fold change was 0.089.

In the case of SERINC1 (UniProt Q9NRX5), the log2 fold change was -0.022.

On to RPS9 (UniProt P46781), for which the log2 fold change is 0.206.

Regarding RPS27A (UniProt P62979), the log2 fold change is 0.078.

For RPS18 (UniProt P62269), the log2 fold change was 0.149.

RBM33 (UniProt Q96EV2): the log2 fold change is -0.01.

As to SEC23IP (UniProt Q9Y6Y8), the log2 fold change is 0.032.

As for RRAGB (UniProt Q5VZM2), the log2 fold change was 0.039.

With RPS16 (UniProt P62249), the log2 fold change was 0.102.

For RPS4X (UniProt P62701), the log2 fold change was 0.273.

RABGGTA (UniProt Q92696): the log2 fold change is -0.027.

Take RSL1D1 (UniProt O76021): the log2 fold change was 0.393.

ROR2 (UniProt Q01974): the log2 fold change was 0.045.

In the case of SEC16A isoform 5 (UniProt O15027), the log2 fold change was 0.097.

In the case of RETSAT (UniProt Q6NUM9), the log2 fold change is -0.012.

Turning to RAB5C isoform 2 (UniProt P51148), the log2 fold change is -0.028.

As to RSF1 (UniProt Q96T23), the log2 fold change was -0.123.

As for SCAMP2 (UniProt H3BUB6), the log2 fold change is 0.053.

In the case of RSRC2 (UniProt Q7L4I2), the log2 fold change was -0.019.

Consider RAB5IF isoform 5 (UniProt Q9BUV8), for which the log2 fold change was -0.105.

On to RGS10 (UniProt O43665), for which the log2 fold change was 0.087.

With ROCK1 (UniProt Q13464), the log2 fold change is 0.027.

Turning to SCYL3 isoform 2 (UniProt Q8IZE3), the log2 fold change was 0.054.

As for SCAF11 (UniProt Q99590), the log2 fold change is 0.157.

Consider RCC1 isoform 2 (UniProt P18754), for which the log2 fold change is 0.023.

In the case of RPS6KA2 isoform 2 (UniProt Q15349), the log2 fold change was 0.01.

With RNASET2 (UniProt O00584), the log2 fold change is -0.014.

In the case of RBM48 isoform 2 (UniProt Q5RL73), the log2 fold change is 0.068.

Consider RPS3A (UniProt P61247), for which the log2 fold change was 0.108.

Regarding RRP9 (UniProt O43818), the log2 fold change is 0.01.

For the target SASH1 (UniProt O94885), the log2 fold change is 0.081.

With RIPK1 (UniProt Q13546), the log2 fold change is 0.123.
